Data: PubChem BioAssay AID1159580 (chemical genetic matrix, 2015)
About 2,000 (36%) of roughly 5,500 compounds were called active. Not shown: some 18% with an inconclusive outcome. Rule as the data show it: active = normalized growth mostly below about 0.91 (no sharp cut-off); inconclusive = no clear call, values can overlap the other calls; inactive = mostly above about 0.92. This is one part of the list.

Test: chemical genetic growth profiling, strain panel (AID 1159580);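 also: tested at 20 µM; growth read once vehicle control cultures reached saturation at 30 °C; 1 = growth at the plate median or of vehicle wells; lower values mean less growth of the strain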
Details: S. cerevisiae deletion strains, growth OD

Measured: normalized growth

CN=C(NC#N)NCCSCc1nc(N=C(N)N)cs1
inactive: locus YAL021C, strain ccr4, stronger effect = lower value 0.966 | locus YAL026C, strain drs2, stronger effect = lower value 0.981 | locus YAL030W, strain snc1, stronger effect = lower value 0.998 | locus YBL061C, strain skt5, stronger effect = lower value 0.988 | locus YBR009C, strain hhf1, stronger effect = lower value 0.99 | locus YBR023C, strain chs3, stronger effect = lower value 0.991 | locus YBR171W, strain sec66, stronger effect = lower value 0.975 | locus YBR231C, strain swc5, stronger effect = lower value 0.986 | locus YBR279W, strain paf1, stronger effect = lower value 0.99 | locus YCL011C, strain gbp2, stronger effect = lower value 0.966 | locus YCL016C, strain dcc1, stronger effect = lower value 0.984 | locus YCL061C, strain MRC1, stronger effect = lower value 0.974 | locus YCL069W, strain vba3, stronger effect = lower value 0.978 | locus YCR088W, strain abp1, stronger effect = lower value 0.967 | locus YDL005C, strain med2, stronger effect = lower value 0.986 | locus YDL040C, strain nat1, stronger effect = lower value 0.994 | locus YDR001C, strain nth1, stronger effect = lower value 0.978 | locus YDR069C, strain doa4, stronger effect = lower value 0.988 | locus YDR137W, strain rgp1, stronger effect = lower value 0.977 | locus YDR159W, strain sac3, stronger effect = lower value 0.985 | locus YDR195W, strain ref2 0.957 | locus YDR297W, strain sur2, stronger effect = lower value 0.976 | locus YDR334W, strain swr1, stronger effect = lower value 0.944 | locus YDR335W, strain msn5, stronger effect = lower value 0.974 | locus YDR392W, strain spt3, stronger effect = lower value 0.977 | locus YEL003W, strain gim4, stronger effect = lower value 0.977 | locus YEL037C, strain rad23, stronger effect = lower value 0.937 | locus YEL061C, strain CIN8 (second series), stronger effect = lower value 0.979 | locus YER015W, strain faa2, stronger effect = lower value 0.981 | locus YER016W, strain bim1, stronger effect = lower value 0.99 | locus YER111C, strain swi4, stronger effect = lower value 0.993 | locus YER155C, strain BEM2 (second series), stronger effect = lower value 0.99 | locus YFR010W, strain ubp6, stronger effect = lower value 0.96 | locus YGL167C, strain pmr1, stronger effect = lower value 0.982 | locus YGL173C, strain kem1, stronger effect = lower value 0.983 | locus YGL227W, strain vid30, stronger effect = lower value 0.981 | locus YGL240W, strain doc1, stronger effect = lower value 0.991 | locus YGL253W, strain hxk2, stronger effect = lower value 0.998 | locus YHR013C, strain ard1, stronger effect = lower value 0.97 | locus YHR027C, strain rpn1, stronger effect = lower value 0.984 | locus YHR142W, strain chs7, stronger effect = lower value 0.947 | locus YJL092W, strain hpr5, stronger effect = lower value 0.978 | locus YJL095W, strain BCK1 (second series), stronger effect = lower value 0.984 | locus YJL115W, strain asf1, stronger effect = lower value 0.959 | locus YJL129C, strain trk1, stronger effect = lower value 0.971 | locus YJL154C, strain vps35, stronger effect = lower value 0.979 | locus YJL164C, strain tpk1, stronger effect = lower value 0.989 | locus YJL166W, strain qcr8, stronger effect = lower value 0.987 | locus YJL187C, strain SWE1, stronger effect = lower value 0.985 | locus YKL160W, strain elf1, stronger effect = lower value 0.975 | locus YKR026C, strain gcn3, stronger effect = lower value 0.963 | locus YKR091W, strain srl3, stronger effect = lower value 0.986 | locus YLL001W, strain dnm1, stronger effect = lower value 0.985 | locus YLL026W, stronger effect = lower value 0.98 | locus YLL041C, strain sdh2, stronger effect = lower value 0.973 | locus YLR027C, strain aat2, stronger effect = lower value 0.984 | locus YLR221C, strain rsa3, stronger effect = lower value 0.987 | locus YLR258W, strain gsy2, stronger effect = lower value 0.996 | locus YLR262C, strain YPT6 (second series), stronger effect = lower value 0.984 | locus YLR320W, strain mms22, stronger effect = lower value 0.99 | locus YLR342W, strain FKS1, stronger effect = lower value 0.987 | locus YLR357W, strain rsc2, stronger effect = lower value 0.977 | locus YLR370C, strain arc18, stronger effect = lower value 0.983 | locus YLR384C, strain iki3, stronger effect = lower value 0.991 | locus YML120C, strain ndi1, stronger effect = lower value 0.949 | locus YMR058W, strain fet3, stronger effect = lower value 0.966 | locus YMR125W, strain sto1, stronger effect = lower value 0.992 | locus YMR129W, stronger effect = lower value 0.981 | locus YMR205C, strain PFK2, stronger effect = lower value 0.994 | locus YMR231W, strain pep5, stronger effect = lower value 0.984 | locus YNL071W, strain lat1, stronger effect = lower value 0.977 | locus YNL209W, strain ssb2, stronger effect = lower value 0.982 | locus YNL248C, strain rpa49, stronger effect = lower value 0.94 | locus YNL322C, strain KRE1 (second series), stronger effect = lower value 0.984 | locus YNR049C, strain mso1, stronger effect = lower value 0.982 | locus YOR001W, strain rrp6, stronger effect = lower value 0.975 | locus YOR070C, strain gyp1, stronger effect = lower value 0.999 | locus YOR080W, strain dia2, stronger effect = lower value 0.974 | locus YOR083W, strain WHI5, stronger effect = lower value 0.975 | locus YOR106W, strain vam3, stronger effect = lower value 0.983 | locus YOR265W, strain rbl2, stronger effect = lower value 0.991 | locus YOR270C, strain vph1, stronger effect = lower value 0.983 | locus YOR290C, strain snf2, stronger effect = lower value 1.01 | locus YPL051W, strain arl3, stronger effect = lower value 0.981 | locus YPL078C, strain atp4, stronger effect = lower value 0.976 | locus YPL106C, strain sse1, stronger effect = lower value 0.984 | locus YPL240C, strain hsp82, stronger effect = lower value 0.971
